Holding throughout (experiment): NCI-60 one-dose screen, 48 h (100 = growth as untreated, 0 = no growth, -100 = all killed)
Common to all, as to conditions: 10 µM unless noted

Assay [1] deals with NCI-H23 lung.
In assay [2] the test system is NCI-H226 lung.
For assay [3], the system named is NCI-H322M lung.
Assay [4] has as its system HOP-62 NSCLC.
In assay [5] the test system is NCI-H460 lung.
In assay [6] the test system is HOP-92 NSCLC.
Assay [7] deals with NCI-H522 lung.
Assay [8] deals with A549/ATCC NSCLC.
The test system of assay [9] is 786-0 renal.
The subject of assay [10] is COLO 205 colon.

Compounds without any hit were thinned out: in the full panel of roughly 83,000, 20% have a hit.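 Plates (96-well) were seeded with cells, treated with compound at one concentration, and incubated for 48 hours before percent growth was determined.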 Values without a mark were called inactive. The source made the active and inactive calls. Rule for the calls: active = growth percent below 10; inactive = the rest.

`CC(C)(C)c1cc(C(=O)Nc2ccccc2C(=O)NCCN)cc(C(C)(C)C)c1`: the growth in assay [1] is 79.9%; in assay [2], 78.3%; in [3], 21.9%; in assay [4], 67.8%; in assay [5], -55.2% (active); in assay [6], 19.6%. For the same molecule, the growth in assay [7] was 16.1%; in [8], 7.64% (active); in assay [9] it was -35.7% (active); in assay [10], -76.6% (active).
As for `Cn1cc(-c2noc(-c3cn(C)c4ncc(Br)cc34)n2)c2cc(Cl)ccc21`, the growth in assay [1] was 75.1%; in [2] it was 88%; in [3] it was 47.4%; in [4], 50.5%; in assay [5], 25.8%; in [6], 76.7%. Besides, the growth was 63.1% in assay [7], 96.6% in [8], 53.7% in assay [9] and 66.4% in assay [10].
As for `CC/C=C(\C)C(CCC)(CN=O)C(=O)OCC` (stereo not given), the growth was 99.7% in assay [1]; 109% in assay [2]; 107% in assay [3]; 93% in [4]; 114% in [5]; 102% in assay [6]. Besides, the growth in [7] is 92.8%; in [8], 85.8%; in assay [9], 104%; in assay [10], 104%.
Regarding `O=C(Nc1ccc(F)cc1)c1ccccc1`, the growth in [1] was 108%; in [2], 104%; in [3], 103%; in assay [4], 109%; in assay [5] it was 105%; in [6], 119%. Besides, the growth in assay [7] was 101%; in assay [8], 99.6%; in [9] it was 100%; in assay [10], 113%.
In the case of `O=C1/C(=C/c2cccc(OCc3ccccc3)c2)Oc2cc(OCCN3CCCCC3)ccc21`, the growth was 86.4% in [1]; 100% in assay [2]; 75.4% in assay [3]; 89.4% in assay [4]; 83.3% in [5]; 46.9% in [6]. For the same molecule, the growth is 106% in assay [7], 79.5% in assay [8], 67.7% in [9] and 93.8% in assay [10].
For the molecule `CCOc1ccc(S(=O)(=O)Nc2ccc3c(c2)N(S(=O)(=O)CC)CCC3)cc1`, the growth in assay [1] is 87.5%; in assay [2] it was 87%; in assay [3], 86.8%; in assay [4] it was 69.9%; in [5], 52.6%; in assay [6], 86.1%. Moreover, the growth in assay [7] is 68.4%; in assay [8] it was 84.3%; in assay [9] it was 96%; in assay [10], 62.6%.
As for `CCOC(=O)n1cc(C2=C(c3ccc(OC)c(OC)c3)COC2=O)c2ccccc21`, the growth in [1] is 39.3%; in assay [2], 55.5%; in assay [3], 52%; in assay [4], 26.1%; in assay [5] it was 8.64% (active); in assay [6], 5.33% (active). Moreover, the growth is -23.6% (active) in assay [7], 17.8% in assay [8], 23.5% in [9] and -60.7% (active) in assay [10].
In the case of `Clc1ccc(N2CCN(CCCN3CCN(c4cccc(Cl)c4)CC3)CC2)cc1`, the growth is 50.8% in [1]; 90.5% in assay [2]; 78.3% in assay [3]; 67.7% in assay [4]; 49.5% in assay [5]; 42.7% in [6]. The growth in assay [7] is 59.5%; in [8], 58.3%; in [9] it was 62.4%; in [10], 42.3%.
Regarding `COc1ccc(C(C(=O)O)c2ccc(OC)cc2)cc1`, the growth was 113% in assay [1]; 104% in [2]; 121% in [3]; 112% in [4]; 117% in [5]; 106% in assay [6]. The growth in assay [7] is 106%; in [8], 116%; in assay [9], 107%; in [10], 117%.
For `CSc1nc2c(c(=O)n1C)C1(C(=O)N(Cc3ccccc3)c3ccccc31)c1c(nc(SC)n(C)c1=O)N2`, the growth was 92.9% in assay [1]; 74.3% in assay [2]; 95.5% in [3]; 84% in [4]; 87.2% in assay [5]; 93.2% in [6]. Moreover, the growth in assay [7] was 73.9%; in assay [8] it was 68.5%; in assay [9] it was 113%; in [10], 105%.

(Values after PubChem BioAssay (NCI).)
